# Experimental data as given in PubChem BioAssay (NCATS).
# Several values for one entry are separate records, joined by “and”; a condition that tells them apart may be missing. Equal entries are not always repeated. A number with no mark means an inactive call. Results filed as inconclusive are left out. Entries that show only a call come without a potency. Activity calls are given as the source filed them. The call rests on the fitted dose curve; in most records, active means well fitted curve in the direction sought with a large enough effect; inconclusive means small, poorly fitted or top-dose-only effect, or another doubt; inactive means no such curve, though single readings can be large; an effect the other way counts as inactive or inconclusive.
# Tests used:
# [1] = Primary qHTS for inhibitors of nuclear receptor binding SET domain protein 2 (NSD2) in an RCH-ACV wild type WT cells (2C) (AID 1645877); further: nearly all actives have a fitted effect of over 70% in size; further: potency means the concentration at half of the fitted maximal effect
# [2] = biological target: Glutathione peroxidase 1 (Homo sapiens) (UniProt P07203); experiment: Primary qHTS Assay for Inhibitors of Recombinant Selenoprotein Glutathione Peroxidase 1 (GPX1) (AID 1845191); further: nearly all actives have a fitted effect of over 65% in size; further: potency means the concentration at half of the fitted maximal effect
# Sequence of Glutathione peroxidase 1 (Homo sapiens) (P07203 whole entry, looked up): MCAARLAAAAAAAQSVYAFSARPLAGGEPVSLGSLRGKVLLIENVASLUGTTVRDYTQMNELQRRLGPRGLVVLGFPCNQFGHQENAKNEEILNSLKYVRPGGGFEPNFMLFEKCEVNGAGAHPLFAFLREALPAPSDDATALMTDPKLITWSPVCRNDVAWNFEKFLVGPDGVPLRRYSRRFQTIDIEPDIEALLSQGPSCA
# Method in brief: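 10 nM GPX1 + cpd, 30 min RT; start w/ 1 mM GSH, 0.5 mM cumene hydroperoxide, 0.5 mM NADPH, 100 nM GR, 0.01% BSA; buffer 50 mM Tris-HCl pH 7.5, 2 mM EDTA, 150 mM NaCl; Fl 340/450, 0 & 15 min.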
# [3] = biological target: Luciferin 4-monooxygenase (Photinus pyralis) (UniProt P08659); experiment: Primary firefly luciferase (FLuc) qHTS assay for identification of artifact compounds. (AID 1845220); further: nearly all actives have a fitted effect of over 60% in size; further: potency means the concentration at half of the fitted maximal effect; on activity change, negative = inhibition: series mostly up to about 54 µM
# Method in brief: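 Compounds sat 15 min at room temperature with 10 uM luciferin and 10 uM ATP (pH 7.6 Tris acetate). Firefly luciferase (10 nM final) was then added, and luminescence was read 5 min later. Data normalized to no-enzyme and DMSO controls were Hill-fitted.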
# [4] = Primary fluorescence-based thiol-reactive (MSTI) qHTS assay for identification of artifact compounds. (AID 1845221); further: nearly all actives have a fitted effect of over 65% in size; further: potency means the concentration at half of the fitted maximal effect;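 on activity change, negative = thiol reactive: series mostly up to about 54 µM; thiol-reactive compounds lower the probe fluorescence signal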
# Method in brief: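 A multi-concentration qHTS design tested compounds against 4 uM MSTI, pH 7.4 phosphate-buffered saline. Plates were protected from light for 1 h at room temperature before imaging fluorescence.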
# [5] = test system: Nanoluciferase (engineered Oplophorus gracilirostris luciferase); experiment: Primary Nanoluciferase (NLuc) qHTS assay for identification of artifact compounds. (AID 1845222); further: potency means the concentration at half of the fitted maximal effect; on activity, negative = inhibition: series mostly up to about 54 µM
# Method in brief: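 Luminescence from secreted NLuc (filtered, 1:55-diluted S16 cell medium) read 5 min after Nano-Glo substrate; compounds preincubated 15 min, RT. Hill fits of inhibition normalized to DMSO and no-enzyme.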
# [6] = Primary redox qHTS assay for identification of artifact compounds. (AID 1845223)
# Method in brief: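 Amplex Red (25 uM) and HRP (250 mU/mL) in HBSS, with compounds for 15 min, then 250 uM DTT for 30 min, room temperature, dark. Fluorescence 525/598 nm read; normalized to DMSO and 10 uM DA3003; Hill fit.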
# [7] = biological target: Phospholipid hydroperoxide glutathione peroxidase GPX4 (Homo sapiens) (UniProt P36969); experiment: Primary qHTS Assay for Inhibitors of Recombinant Selenoprotein Glutathione Peroxidase 4 (GPX4) (AID 1845192); further: nearly all actives have a fitted effect of over 65% in size; further: potency means the concentration at half of the fitted maximal effect; on activity change, negative = inhibition: series mostly up to about 50 µM
# Sequence of Phospholipid hydroperoxide glutathione peroxidase GPX4 (Homo sapiens) (P36969 whole entry, looked up): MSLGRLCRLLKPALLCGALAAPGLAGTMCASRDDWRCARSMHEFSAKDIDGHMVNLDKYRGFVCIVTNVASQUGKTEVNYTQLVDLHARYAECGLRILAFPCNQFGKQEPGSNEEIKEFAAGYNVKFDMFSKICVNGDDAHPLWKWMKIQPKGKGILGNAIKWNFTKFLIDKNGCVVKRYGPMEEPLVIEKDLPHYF
# Method in brief: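 NADPH consumption, followed by fluorescence at 340/450 nm between 0 and 15 min, reports GPX4 activity via coupled glutathione reductase (100 nM). Enzyme 200 nM was pre-exposed to compound 30 min; 0.5 mM cumene hydroperoxide and 1 mM GSH served as substrates.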
structure (smiles),measurement,setting,value
Cc1ccc(-c2ccc3ncc4c(c3n2)n(C2CCN(C(=O)[C@H](C)O)CC2)c(=O)n4C)cn1,Potency,[1],74.2 nM (active)
same,Potency,[2],22.7 µM (active)
same,Potency,[3],inactive
same,Potency,[4],inactive
same,Potency,[5],inactive
same,Potency,[6],inactive
CC(C)(O)c1ccc2c(c1)C(O)C[C@H]1[C@](C)(C(=O)O)CCC[C@]21C (stereo partly drawn),Potency,[1],inactive
same,Potency,[2],inactive
same,Potency,[7],inactive
same,Potency,[5],inactive
same,Potency,[6],inactive
C=C1C(=O)O[C@@H]2[C@H]1CCC(C)=C1CCC(=O)O[C@]12C,Potency,[1],4090 nM (active)
same,Potency,[2],inactive
same,Potency,[7],inactive
same,Potency,[4],18.9 µM (active)
same,Potency,[5],inactive
same,Potency,[6],inactive
NC1CCCCN(c2c(F)cc3c(=O)c(C(=O)O)cn(C4CC4)c3c2Cl)C1 (stereo not drawn),Potency,[1],inactive
same,Potency,[2],inactive
same,Potency,[7],inactive
same,Potency,[4],inactive
same,Potency,[5],inactive
same,Potency,[6],inactive
Cn1cncc1C(N)(c1ccc(Cl)cc1)c1ccc2c(c1)c(-c1cccc(Cl)c1)cc(=O)n2C (stereo not drawn),Potency,[1],833 nM (active)
same,Potency,[2],inactive
same,Potency,[3],inactive
same,Potency,[5],inactive
same,Potency,[6],inactive
Nc1nccn2c(C3CCC(C(=O)O)CC3)nc(-c3cc4cccc(Cl)c4[nH]3)c12 (stereo not drawn),Potency,[1],1.15 µM (active) and 4.17 µM (active)
same,Potency,[2],inactive
same,Potency,[4],6.7 µM (active)
CC1CCC2(C(=O)O)CCC3(C)C(=CCC4C5(C)CCC(OC(=O)/C=C/c6ccccc6)C(C)(C)C5CCC43C)C2C1C (stereo not drawn),Potency,[1],inactive
same,Potency,[2],inactive
same,Potency,[7],inactive
same,Potency,[4],inactive
same,Potency,[5],inactive
same,Potency,[6],inactive
O=C(NCc1ccccn1)Nc1nnc(-c2ccco2)o1,Potency,[1],inactive
same,Potency,[2],inactive
same,Potency,[3],inactive
same,Potency,[5],inactive
same,Potency,[6],inactive
C[C@@H]1CN(Cc2ncccn2)C[C@H]1c1nc2c(cnn2C2CCOCC2)c(=O)[nH]1,Potency,[1],inactive
same,Potency,[2],inactive
same,Potency,[7],inactive
same,Potency,[4],inactive
same,Potency,[5],inactive
same,Potency,[6],inactive
O=C1OCc2cc3cccc(O[C@@H]4O[C@H](CO)[C@@H](O)[C@H](O)[C@H]4O)c3c(O)c21,Potency,[1],inactive
same,Potency,[2],inactive
same,Potency,[7],inactive
same,Potency,[4],1.65 µM (active)
same,Potency,[5],inactive
same,Potency,[6],inactive
CCN1CCN(Cc2ccc(NC(=O)c3ccc(C)c(NC(=O)c4cncc(-c5cccs5)c4)c3)cc2C(F)(F)F)CC1,Potency,[1],51.5 nM (active) and 186 nM (active)
same,Potency,[2],inactive
same,Potency,[7],inactive
same,Potency,[4],inactive
same,Potency,[5],inactive
same,Potency,[6],inactive
CCOc1ccc2nc(SCCN3CCOCC3)[nH]c2c1,Potency,[1],inactive
same,Potency,[2],inactive
same,Potency,[7],inactive
same,Potency,[4],inactive
same,Potency,[5],inactive
same,Potency,[6],inactive
COc1ccc(CN2C(=O)C(=O)c3cc(S(=O)(=O)N4CCC[C@H]4COc4cccnc4)ccc32)cc1,Potency,[1],inactive
same,Potency,[2],22.7 µM (active)
same,Potency,[7],25.5 µM (active)
same,Potency,[4],inactive
same,Potency,[5],inactive
same,Potency,[6],inactive
CC1=CC(=O)CC(C)(C)C1/C=C/C(C)O[C@@H]1O[C@H](CO)[C@@H](O)[C@H](O)[C@H]1O[C@@H]1OC[C@](O)(CO)[C@H]1O (stereo partly drawn),Potency,[1],inactive
same,Potency,[2],inactive
same,Potency,[7],inactive
same,Potency,[4],inactive
same,Potency,[5],inactive
same,Potency,[6],inactive
O=C(CSc1nc2c(c(=O)n1-c1ccccc1)SCC2)Nc1ccc(-c2ccccc2)cn1,Potency,[1],32.5 nM (active)
same,Potency,[2],inactive
same,Potency,[7],inactive
same,Potency,[4],inactive
same,Potency,[5],inactive
same,Potency,[6],inactive
Cn1c2ccc(F)cc2c2c(C(=O)N3CCCC3)cn(-c3ccccc3)c(=O)c21,Potency,[1],inactive
same,Potency,[2],18 µM (active)
same,Potency,[3],inactive
same,Potency,[4],inactive
same,Potency,[5],inactive
same,Potency,[6],inactive
C[C@@H]1C[C@@H]2O[C@H]2/C=C\C=C\C(=O)Cc2c(Cl)c(O)cc(O)c2C(=O)O1,Potency,[1],450 nM (active)
same,Potency,[7],inactive
same,Potency,[3],inactive
same,Potency,[4],inactive
same,Potency,[5],inactive
CNC(=O)c1ccccc1Nc1nc(Nc2ccc3c(c2OC)CCC[C@@H](N2CCN(CCO)CC2)C3)ncc1Cl,Potency,[1],6610 nM (active)
same,Potency,[7],inactive
same,Potency,[3],inactive
same,Potency,[4],inactive
same,Potency,[5],inactive
COc1ccc(C[C@H](N)C(=O)N[C@@H]2[C@H](O)[C@H](n3cnc4c(N(C)C)ncnc43)O[C@@H]2CO)cc1,Potency,[1],205 nM (active)
same,Potency,[7],inactive
same,Potency,[3],inactive
same,Potency,[4],inactive
same,Potency,[5],inactive
same,Potency,[6],inactive
O=C(Nc1c(-c2cccs2)nc2ccccn12)c1ccc(Cl)cc1,Potency,[1],inactive
same,Potency,[7],inactive
same,Potency,[3],inactive
same,Potency,[4],inactive
same,Potency,[5],inactive
O=C1NC(=O)C(c2cn3c4c(cccc24)CCC3)C1c1c[nH]c2ccccc12 (stereo not drawn),Potency,[1],916 nM (active)
same,Potency,[7],inactive
same,Potency,[3],inactive
same,Potency,[4],inactive
same,Potency,[5],inactive
same,Potency,[6],inactive
COc1cc2c(cc1OC)-c1[nH]nc(Nc3cccc(F)c3)c1C2,Potency,[1],57.8 nM (active)
same,Potency,[7],inactive
same,Potency,[3],inactive
same,Potency,[4],1.89 µM (active)
same,Potency,[5],inactive
same,Potency,[6],inactive
C1CCC[C@H]2CCCN3CC[C@@H](CCCCCC[C@@H]4CCCN5CC[C@@H](CC1)O[C@@H]45)O[C@@H]23,"activity change, negative = cell killing",[1],-1.13% [at 0.177 µM]
same,"activity change, negative = inhibition",[7],-4.98% [at 0.121 µM]
same,outcome,[3],inactive [at 0.0969 µM]
same,"activity change, negative = thiol reactive",[4],0.0753% [at 0.0963 µM]
same,"activity, negative = inhibition",[5],2.4% [at 0.0969 µM]
CNC(=O)c1ccccc1Nc1nc(Nc2ccc3c(c2OC)CCCC(N2CCN(CCO)CC2)C3)ncc1Cl (stereo not drawn),Potency,[1],7280 nM (active)
same,Potency,[7],inactive
same,Potency,[3],inactive
same,Potency,[4],inactive
same,Potency,[5],inactive
same,Potency,[6],inactive
NC1(C(=O)NC(CCO)c2ccc(Cl)cc2)CCN(c2ncnc3[nH]ccc23)CC1 (stereo not drawn),Potency,[1],1300 nM (active)
same,Potency,[7],inactive
same,Potency,[3],inactive
same,Potency,[4],inactive
same,Potency,[5],inactive
same,Potency,[6],inactive
NC(=O)Nc1cc(-c2cccc(F)c2)sc1C(=O)NC1CCCNC1 (stereo not drawn),Potency,[1],81.7 nM (active)
same,Potency,[7],inactive
same,Potency,[3],inactive
same,Potency,[4],inactive
same,Potency,[5],inactive
same,Potency,[6],inactive
CCOC(=O)C(CCc1ccccc1)NC1CSC(c2cccs2)CN(CC(=O)O)C1=O (stereo not drawn),Potency,[1],inactive
same,Potency,[7],inactive
same,Potency,[3],inactive
same,Potency,[4],inactive
same,Potency,[5],inactive
COc1c/c(=C2\C=c3ccccc3=N2)[nH]/c1=C\c1[nH]c(C)cc1C,Potency,[1],4590 nM (active)
same,Potency,[7],inactive
same,Potency,[3],3.38 µM (active)
same,Potency,[4],1.19 µM (active)
same,Potency,[5],10.7 µM (active)
C[C@H](CCC(=O)O)[C@H]1CC[C@H]2[C@@H]3C[C@H](O)[C@@H]4C[C@H](O)CC[C@]4(C)[C@H]3CC[C@]12C,Potency,[1],inactive
same,Potency,[7],inactive
same,Potency,[3],inactive
same,Potency,[4],inactive
same,Potency,[5],inactive
CCOc1cc(CC(=O)NC(CC(C)C)c2ccccc2N2CCCCC2)ccc1C(=O)O (stereo not drawn),Potency,[1],inactive
same,Potency,[7],inactive
same,Potency,[3],inactive
same,Potency,[4],inactive
same,Potency,[5],inactive
same,Potency,[6],inactive
COc1ccc(C2=N[C@@H](c3ccc(Cl)cc3)[C@@H](c3ccc(Cl)cc3)N2C(=O)N2CCNC(=O)C2)c(OC(C)C)c1,Potency,[1],1630 nM (active)
same,Potency,[7],inactive
same,Potency,[3],inactive
same,Potency,[4],inactive
same,Potency,[5],inactive
same,Potency,[6],inactive
O=C(c1ccc(/C=C/c2n[nH]c3ccccc23)cc1)N1CCNCC1,Potency,[1],515 nM (active) and 1.86 µM (active)
same,Potency,[2],inactive
same,Potency,[4],inactive
same,Potency,[5],inactive
same,Potency,[6],inactive
